{"source": "PubChem BioAssay (Tox21)", "note": "Records with an inconclusive call do not appear. A number with no mark means an inactive call. The source made the active and inactive calls. Calls come from the whole dose curve; as a rule, active = well fitted activation curve with a large enough effect in the signal ratio in the repeat runs (not every such curve was filed as active); inconclusive = weak or mixed curves; inactive = flat fitted curve, though single readings scatter; the % refers to the signal ratio. % is set by controls: 0 for no effect and ±100 for the full control effect."}
{"experiment": "qHTS assay to identify small molecule agonists of the hypoxia (HIF-1) signaling pathway (AID 1224846)", "conditions": "HRE-bla ME-180 cells, beta-lactamase ratio, 17 h; series mostly up to 76.8 µM; activation: at the top concentration", "description": "U.S. Tox21 Program National Center for Advancing Translational Sciences [NCATS] NIH Chemical Genomics Center [NCGC] U.S. Environmental Protection Agency [EPA] National Institutes of Environmental Health Sciences [NIEHS] National Toxicology Program [NTP] U.S. Food and Drug Administration [FDA] Tox21 Assay Overview: Hypoxia-inducible factor-1 (HIF-1) is the major hypoxia-regulated transcription factor that controls cellular responses to low oxygen concentration. HIF-1 is composed of two subunits: hypoxia responsive HIF-1-alpha and constitutively expressed HIF-1-beta, which is also known as aryl hydrocarbon receptor nuclear translocator. During hypoxic conditions, HIF-1-alpha heterodimerizes with HIF-1-beta and translocates into the nucleus where the HIF-1 complex binds to the hypoxia-response element (HRE) and activates expression of target genes such as VEGF (vascular endothelial growth factor). The HIF-1 pathway is essential to normal growth and development, and is involved in the pathophysiology of cancer, inflammation, and ischemia. Using a beta-lactamase reporter-gene under control of the hypoxia response element, a cell-based assay [CellSensor(TM) HRE-bla ME-180 from Life Technologies, Carlsbad, CA] was used to measure hypoxia-induced signaling. Tox21 10K library compounds were measured for their ability to induce the reporter gene activity.\nTox21 Assay Protocol Summary: HRE-bla ME-180 cells were dispensed at 2,000 cells per well in 6 uL of assay medium containing 0.5% dialyzed FBS into black wall/clear-bottom 1536-well plates using a Multidrop Combi (Thermo Scientific, Waltham, MA) dispenser. After the assay plates were incubated at 37C and 5% CO2 for 5 hrs, 23 nL of compounds dissolved in DMSO, positive controls or DMSO only was transferred to each well of the assay plate using a Pintool station (Kalypsys, San Diego, CA). The assay plates were incubated at 37C and 5% CO2 for 17 hrs. One uL of LiveBLAzerTM B/G FRET substrate (CCF4-AM) (Life Technologies) was added to each well using a Flying Reagent Dispenser (Aurora Discovery, San Diego, CA)."}
{"smiles": "CC(=O)Oc1ccc(C(c2ccc(OC(C)=O)cc2)c2ccccn2)cc1", "outcome": "inactive"}
{"smiles": "c1ccc2c(c1)ccc1cc3c(ccc4ccccc43)cc12", "outcome": "inactive"}
{"smiles": "Cc1ccc(S(=O)(=O)O)cc1C", "outcome": "inactive"}
{"smiles": "CC(=O)O[C@]1(C(C)=O)CC[C@H]2[C@@H]3C=C(Cl)C4=CC(=O)CC[C@]4(C)[C@H]3CC[C@@]21C", "outcome": "inactive"}
{"smiles": "O=C1OC2(c3ccccc31)c1cc(I)c(O)c(I)c1Oc1c2cc(I)c(O)c1I", "outcome": "inactive"}
{"smiles": "CCC(Cc1c(I)cc(I)c(N)c1I)C(=O)O", "note": "(stereo not given)", "activation": "-1.03% [at 35.5 µM]"}
{"smiles": "ClC/C=C/CCl", "outcome": "inactive"}
{"smiles": "NCCOCCO", "outcome": "inactive"}
{"smiles": "COc1cc([C@H]2Oc3cc([C@H]4Oc5cc(O)cc(O)c5C(=O)[C@@H]4O)ccc3O[C@@H]2CO)ccc1O", "outcome": "inactive"}
{"smiles": "OC[C@H]1O[C@@H]2O[C@H]3[C@H](O)[C@@H](O)[C@@H](O[C@H]4[C@H](O)[C@@H](O)[C@@H](O[C@H]5[C@H](O)[C@@H](O)[C@@H](O[C@H]6[C@H](O)[C@@H](O)[C@@H](O[C@H]7[C@H](O)[C@@H](O)[C@@H](O[C@H]1[C@H](O)[C@H]2O)O[C@@H]7CO)O[C@@H]6CO)O[C@@H]5CO)O[C@@H]4CO)O[C@@H]3CO", "outcome": "inactive"}
{"smiles": "FC(F)(F)C(Cl)Br", "note": "(stereo not given)", "outcome": "inactive"}
{"smiles": "c1ccc2c(c1)[nH]c1ccccc12", "outcome": "inactive"}
{"smiles": "CCCCCCCCCCC(CO)CCCCCCCC", "note": "(stereo not given)", "outcome": "inactive"}
{"smiles": "CCCCCC1C(=O)CCC1CC(=O)OC", "note": "(stereo not given)", "outcome": "inactive"}
{"smiles": "C=CC(C)(O)CCC=C(C)C", "note": "(stereo not given)", "outcome": "inactive"}
{"smiles": "O=C1CCc2ccccc2O1", "outcome": "inactive"}
{"smiles": "C=CC(=O)OCCCC", "outcome": "inactive"}
{"smiles": "CCCN1C=CN(C)C1", "outcome": "inactive"}
{"smiles": "O=Cc1ccccc1C=O", "activation": "0.884% [at 35.5 µM]"}
{"smiles": "Nc1cc(Cl)c(N)c(Cl)c1", "outcome": "inactive"}
{"smiles": "C1COCCN1", "outcome": "inactive"}
{"smiles": "Nc1ccc(N)c(Cl)c1", "outcome": "inactive"}
{"smiles": "C=C[C@@]1(C)CC(=O)[C@]2(O)[C@@]3(C)[C@@H](O)CCC(C)(C)[C@@H]3[C@H](O)[C@H](OC(C)=O)[C@@]2(C)O1", "outcome": "inactive"}
{"smiles": "CCCCCCOCCOCCO", "outcome": "inactive"}
{"smiles": "O=C(O)CCCC(=O)O", "outcome": "inactive"}
{"smiles": "CCCCCCCCCCCCCO", "outcome": "inactive"}
{"smiles": "CC(=O)Nc1ccc2c(c1)Cc1cc(NC(C)=O)ccc1-2", "outcome": "inactive"}
{"smiles": "OC[C@@H](O)[C@@H](O[C@@H]1O[C@H](CO)[C@H](O)[C@H](O)[C@H]1O)[C@H](O)[C@@H](O)CO", "outcome": "inactive"}
{"smiles": "COC(=O)C(C)Oc1ccc(Oc2ncc(C(F)(F)F)cc2Cl)cc1", "note": "(stereo not given)", "outcome": "inactive"}
{"smiles": "O=S1(=O)CCCO1", "outcome": "inactive"}
{"smiles": "C=CCNCC=C", "outcome": "inactive"}
{"smiles": "Cc1ccc(C(C)(C)C)cc1", "outcome": "inactive"}
{"smiles": "Cc1ccc([N+](=O)[O-])c(C)c1", "activation": "-0.235%"}
{"smiles": "CC(=O)Oc1c(C)c(C)c2c(c1C)CC[C@@](C)(CCC[C@H](C)CCC[C@H](C)CCCC(C)C)O2", "outcome": "inactive"}
{"smiles": "c1ccc2cc3ccccc3cc2c1", "activation": "6.18%"}
{"smiles": "C=C1C[C@H]2[C@@H]3C=C(C)C4=CC(=O)CC[C@]4(C)[C@H]3CC[C@]2(C)[C@@]1(OC(C)=O)C(C)=O", "outcome": "inactive"}
{"smiles": "O=C(O)c1ccc(O)cc1", "outcome": "inactive"}
{"smiles": "[O-]/[N+](=N\\O)c1ccccc1", "outcome": "inactive"}
{"smiles": "Cc1ccc(C)c(O)c1", "outcome": "inactive"}
{"smiles": "CCC/C=C/C=O", "outcome": "inactive"}
